# Assay outcomes: PubChem, National Center for Advancing Translational Sciences (NCATS)
# ATXN viability = cell viability loss in ATXN counter-screen; S2 cells (HEK-293 line with an ATXN2-luciferase reporter) viability, CellTiter-Fluor protease fluorescence, 24 h; Potency, µM (top dose mostly 56.7 µM), most hits filed as cytotoxic; hit rate 0.49% among 400,000; AID 651635; further: nearly all actives have a fitted effect of over 40% in size
# HT1080 IDH1KD tx = HT-1080 IDH1 knockdown cell toxicity (counter line). HT-1080 IDH1 knockdown viability, ATP luminescence, 48 h. Potency, µM (highest dose often 46.1 µM), for the others: at the highest dose activity, negative = toxicity, actives largely listed as cytotoxic. hit rate 2% among 360,000. AID 686971;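 further: 0% = DMSO wells and -100% = cell-free medium wells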
#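 % activity derives from luminescence (CellTiter-Glo), normalised to DMSO and no-cell wells. HT-1080-IDH1KD cells, 750/well, had 48 h compound exposure at 37 °C.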
# ATXN2 expr inh = inhibitors of ATXN2 expression; hit rate 0.72% among 360,000; Potency, µM (titrated, usually from 57 µM), inactives show top-dose activity change, negative = inhibition, most hits filed as inhibitors; AID 1745845; HEK-293 ATXN2-luciferase reporter, luminescence, 24 h; further: on the % scale 0 is the no-effect control and ±100 the full control effect; nearly all actives have a fitted effect of over 55% in size
#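 qHTS (up to 57 uM final) was run with 24 h compound exposure of reporter cells at 37 °C. Each well was multiplexed: SteadyGlo luminescence measured ATXN2-luciferase expression after a fluorogenic Gly-Phe-AFC viability readout (25 uM final).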
# HT1080NT lethal = kills 2HG-producing HT-1080-NT fibrosarcoma cells; hit rate 1.6% among 360,000; Potency, µM (titrated, usually from 46.1 µM), without a hit: at the top dose activity, negative = less viability, actives largely listed as cytotoxic; AID 686970; HT-1080-NT fibrosarcoma viability, CellTiter-Glo ATP luminescence, 48 h;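 further: NT is the 2HG producing partner of a matched IDH1 knockdown line; 0% = DMSO-treated cells and -100% = media-only wells without cells; nearly all actives have a fitted effect of over 55% in size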
#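 Viability of the 2HG-overproducing fibrosarcoma line after 48 hours of compound exposure at 37 degrees C was determined by luminescence with CellTiter-Glo, and concentration-effect curves were then fitted and categorized.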
# KB-3-1 cytotox = kills parental KB-3-1 adenocarcinoma cells; KB-3-1 viability, CellTiter-Glo ATP luminescence, 72 h; Potency, µM (highest dose often 46.1 µM), actives largely listed as cytotoxic; hit rate 1.4% among 400,000; AID 1347075; further: on the % scale 0 is the no-effect control and ±100 the full control effect; nearly all actives have a fitted effect of over 60% in size
#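 72 h, 37 °C compound treatment of KB-3-1 parental cells; CellTiter-Glo added, 10 min, luminescence read. Data corrected against DMSO-only plates and normalized before curve fitting.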
# KB-V1 cytotox = kills drug-selected multidrug resistant KB-V1 cells. Potency, µM (doses to about 46.1 µM), hits mostly cytotoxic. KB-V1 MDR cells viability, CellTiter-Glo, 72 h. AID 1347076. hit rate 3.4% among 400,000; further: on the % scale 0 is the no-effect control and ±100 the full control effect; nearly all actives have a fitted effect of over 60% in size
#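 Drug-selected KB-V1 cells, grown in DMEM lacking phenol red with 10% FBS, receive compound titrations; after three days at 37 degrees C, surviving cell ATP is quantified by CellTiter-Glo luminescence and responses normalized and curve-fitted.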
# Active calls of the source: *; i = inactive; u = inconclusive; x = no result given; [ ] = dose if it differs, or a comment. Shown are actives, neighbours in structure and some others; about 6.2% of the full set was active somewhere. The call rests on the fitted dose curve; in most records, active means well fitted curve in the direction sought with a large enough effect; inconclusive means small, poorly fitted or top-dose-only effect, or another doubt; inactive means no such curve, though single readings can be large; an effect the other way counts as inactive or inconclusive. Potency means the concentration at half of the fitted maximal effect.
SMILES,ATXN viability,HT1080 IDH1KD tx,ATXN2 expr inh,HT1080NT lethal,KB-3-1 cytotox,KB-V1 cytotox
COc1ccccc1NC(=O)COc1ccc(/C=N/NC(=O)CSCc2ccc(Cl)cc2)cc1,i,14%,-22%,11%,i,5.2µM*
CCCS(=O)(=O)NC(=O)C1(C)CCCN(C(=O)/C=C/c2ccccc2)C1 (configuration not stated),i,30%,1%,u,i,i
CS(=O)c1nc(-c2ccc(Br)cc2)cc(-c2ccccc2)c1C#N (configuration not stated),20µM*,3.5µM*,13µM*,5.6µM*,u,u
CCCN(CCC)c1nc(NC2CCN(C(=O)OCC)CC2)nc(OC)n1,u,u,-22%,u,u,16µM*
Cc1cc(C)n2ncc(C(=O)Nc3ccccc3)c2n1,x,x,x,x,i,u
Cc1cccc(N2CCN(c3ncnc4c3nc3n4CCCCC3)CC2)c1C,i,x,2%,x,i,i
Cc1cc(=O)[nH]c2ccc([N+](=O)[O-])cc12,x,x,x,x,i,i
N#CC1=C(N)Oc2ccc3ccccc3c2C1c1cccnc1 (configuration not stated),x,u,x,8.2µM*,u,5.2µM*
COc1ccccc1CCC(=O)N1CCOc2c(cc(-c3cnc4ccccc4c3)cc2OC)C1,i,x,x,x,x,x
CN(C)c1ccc(C=NNC(=O)c2cccc3ccccc23)c(Cl)c1,i,u,-8%,u,5.2µM*,3.7µM*
O=C(CN1C(=O)C(=O)N(Cc2ccccc2)C1=O)Nc1cc(Cl)cc(Cl)c1,i,u,-21%,23µM*,23µM*,u
CCc1ccc2nc(N(CCCN(C)C)C(=O)c3ccc(C(=O)c4ccccc4)cc3)sc2c1,u,u,u,u,23µM*,i
S=C(NCCN(C1CCCCC1)C1CCCC1)Nc1cccc(Cl)c1,u,16µM*,u,16µM*,u,u
Cc1c(NC(=O)c2nn3c(c2Br)NC(c2ccccc2)CC3C(F)(F)F)c(=O)n(-c2ccccc2)n1C (configuration not stated),i,22%,2%,11%,i,16µM*
COc1ncnc2c1ncn2CCCNCC(c1ccccc1)c1ccccc1,i,-8%,-16%,-15%,i,i
O=C(NCc1ccccc1)c1cccc(NC(=O)c2ccco2)c1,i,4.1µM*,-12%,u,10µM*,8.2µM*
CCN1/C(=C/c2cccc[n+]2C)Sc2ccc(OC)cc21,i,u,x,u,u,i
CC1CCC(C(C)C)C(OC(=O)C[n+]2cc(-c3ccc(Cl)cc3)n3c2CCCCC3)C1 (configuration not stated),u,21µM*,u,21µM*,u,i
CCOC(=O)[C@]12CCCC=C1N(CCc1ccc(OC)c(OC)c1)C(=O)[C@H](CC(=O)NCCc1ccccc1OC)C2,x,-20%,x,-18%,i,13µM*
COc1ccc(Nc2nc(-c3sc(C)nc3C)cs2)c(OC)c1,u,16µM*,-20%,u,7.3µM*,u
CCOCCCNC(=O)Nc1cc(C(=O)NCc2ccc(C(C)C)cc2)ccc1N1CCCC1,u,x,-21%,x,i,i
Cc1cc(C)c2c(CN3CCN(c4ccccc4F)CC3)cc(=O)oc2c1,i,14%,7%,19%,i,i
CCN1CCN(c2ncc3c(n2)CC(c2cc(OC)c(OC)c(OC)c2)CC3=O)CC1 (configuration not stated),i,4.1µM*,-18%,u,u,i
O=C1C2C3C=CC(C3)C2C(=O)N1c1ccc(N2CCN(c3ccccn3)CC2)c([N+](=O)[O-])c1 (configuration not stated),u,-17%,x,u,i,10µM*
Cc1ccc(Cn2c(SCC(=O)N3CC(=O)Nc4ccccc43)nc3ccccc3c2=O)cc1,i,u,-12%,-11%,i,21µM*
SMILES,ATXN viability,HT1080 IDH1KD tx,ATXN2 expr inh,HT1080NT lethal,KB-3-1 cytotox,KB-V1 cytotox
COc1cc(/C=N/NC(=O)c2csc3c2CCCC3)ccc1OCCN1CCOCC1,i,-23%,1%,-22%,i,i
COc1ccccc1Nc1nn2c(=O)c3ccc(C(=O)NCCC4=CCCCC4)cc3nc2s1,x,x,3.2µM*,x,u,u
CCOC(=O)C1=C(C)C(c2cccc(Oc3ccccc3)c2)NC(=S)N1 (configuration not stated),i,u,-31%[11.3 µM],u,i,u
COC1C=COC2(C)Oc3c(C)c(O)c4c(O)c(c(CN5CCN(C)CC5)c(O)c4c3C2=O)NC(=O)C(C)=CC=CC(C)C(O)C(C)C(O)C(C)C(OC(C)=O)C1C (configuration not stated),i,12%,15%,4%,i,i
Cc1ccc(NS(=O)(=O)c2cc(C(=O)Nc3cccc([N+](=O)[O-])c3)ccc2C)cc1,i,u,-27%,-9%,i,15µM*
Clc1ccc(-c2c[n+](Cc3ccc(Cl)cc3Cl)c3n2CCCCC3)cc1,u,16µM*,u,8.2µM*,u,i
Cc1cc(C(=O)Nc2ccccc2-c2nc(CNC(=O)C3COc4ccccc4O3)c(C)o2)c(C)o1 (configuration not stated),i,x,x,x,x,x
CN(c1ccccc1)S(=O)(=O)c1cccc(NC(=O)CSc2nncs2)c1,i,-10%,-12%,-7%,u,4.1µM*
Cc1cc2c(n1-c1ccc(C(=O)NCC(C)c3ccccc3)cc1)CCCC2 (configuration not stated),i,x,0%,x,i,u
CCOc1ccc(N(CC(=O)NC2CCCC2)S(=O)(=O)c2c(C)noc2C)cc1,i,6%,6%,0%,i,i
CCc1ccc(C2c3c(-c4ccccc4O)n[nH]c3C(=O)N2Cc2cccnc2)cc1 (configuration not stated),x,x,u,x,i,u
O=C(c1[nH]c(C(F)(F)F)nc1-c1ccccc1)N1CCN(c2c(Cl)cncc2Cl)CC1,i,-14%,8%,-14%,i,i
Cc1ccc(Cc2nc3ccccc3nc2SCC(=O)Nc2ccc3c(c2)OCO3)cc1,i,x,4%,x,i,i
CNc1ncc(-c2nnnn2-c2ccccc2)c(-c2ccccc2)n1,u,-18%,x,-2%,i,21µM*
Cn1c(N2CCN(c3ccccn3)CC2)nc2c1c(=O)n(Cc1ccc(Cl)cc1)c(=O)n2C,i,6%,-30%,7%,i,u
COc1cccc(-c2cc(C(=O)Nc3cccnc3)no2)c1,u,12µM*,-14%,u,u,u
Cc1cccc(N2C(=O)CC(SC(=Nc3ccccc3)Nc3ccccc3)C2=O)c1 (configuration not stated),i,-23%,4%,-17%,u,18µM*
